Source: PubChem BioAssay (NCATS)
Several values for one entry are separate records, joined by “and”; a condition that tells them apart may be missing. Identical values can stand only once. Records with an inconclusive call do not appear. Activity calls are given as the source filed them. Calls follow the shape of the full dose curve.

Experiment: qHTS Assay for Lipid Storage Modulators (AID 1519); as to activity change, negative = inhibition: % is scaled to controls: 0 for no effect and ±100 for the full control effect
Details: Drosophila S3 cells, BODIPY lipid droplet/cell ratio, laser cytometry; at 25.7 µM (top of the series); cells loaded with oleic acid
Summary of the method: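 Cells seeded at 5,000 per well were treated with compounds over a concentration series and loaded with oleic acid (400 uM, as added). Lipid droplet fluorescence (488 nm excitation, 500-530 nm channel) was read by laser-scanning cytometry and normalized to 20 uM Triacsin C.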

Structure (SMILES)	activity change, negative = inhibition
Cc1c(C)c2c(c(C)c1O)CC[C@@](C)(CCC[C@@H](C)CCC[C@@H](C)CCCC(C)C)O2	-2.72% (inactive)
CC[N+](C)(C)Cc1ccccc1Br	-0.125% (inactive)
CC1(C)S[C@@H]2[C@H](NC(=O)[C@@H](NC(=O)N3CCNC3=O)c3ccccc3)C(=O)N2[C@H]1C(=O)O	-1.89% (inactive)
CC1(C)S[C@@H]2[C@H](NC(=O)Cc3ccccc3)C(=O)N2[C@H]1C(=O)O	-1.47% (inactive)
CCN(CC)Cc1cc(Nc2ccnc3cc(Cl)ccc23)ccc1O	-2.24% (inactive)
CC(C)(C)C(=O)OCOC(=O)[C@@H]1N2C(=O)[C@@H](N=CN3CCCCCC3)[C@H]2SC1(C)C	-0.208% (inactive)

Same assay, conditions: Drosophila S3 cells, BODIPY lipid droplet/cell ratio, laser cytometry; at 57.5 µM (top of the series); cells loaded with oleic acid

Structure (SMILES)	activity change, negative = inhibition
Oc1cc(O)c2c(c1)OC(c1ccc(O)c(O)c1)C(O)C2 (centres undefined)	7.06% (inactive)
OCc1ccccc1O[C@@H]1O[C@H](CO)[C@@H](O)[C@H](O)[C@H]1O	-1.43% (inactive)
Cc1cn([C@H]2C[C@H](O)[C@@H](CO)O2)c(=O)[nH]c1=O	-2.02% (inactive)
CCCC(=O)Nc1ncnc2c1ncn2C1OC2COP(=O)(O)OC2C1OC(=O)CCC (centres undefined)	10.5% (inactive)
CC[N+](C)(C)Cc1ccccc1Br	0.506% (inactive)
O=c1ccn([C@@H]2O[C@H](CO)[C@@H](O)[C@H]2O)c(=O)[nH]1	1.01% (inactive)
Cc1c(C)c2c(c(C)c1O)CC[C@@](C)(CCC[C@H](C)CCC[C@H](C)CCCC(C)C)O2	0.911% (inactive)
C[C@@H]1CCC2[C@@H](C)[C@@H](O)O[C@@H]3O[C@@]4(C)CC[C@@H]1[C@@]23OO4 (some centres undefined)	-0.729% (inactive)
CN1Cc2c(N)cccc2C(c2ccccc2)C1 (centres undefined)	0.643% (inactive)
CCCC(=O)Nc1ncnc2c1ncn2[C@@H]1O[C@@H]2COP(=O)(O)O[C@H]2[C@H]1OC(=O)CCC	1.77% (inactive)
CCC(=O)NCCC1CCc2ccc3c(c21)CCO3 (centres undefined)	11.3% (inactive)
O=C(O)CN(CCN(CC(=O)O)CC(=O)O)CC(=O)O	6.6% (inactive)
NC(=O)c1ncn(C2OC(CO)C(O)C2O)n1 (centres undefined)	2.97% (inactive)
C=CCSSSCC=C	6.54% (inactive)
CC1=C(/C=C/C(C)=C/C=C/C(C)=C/C=C/C=C(C)/C=C/C=C(C)/C=C/C2=C(C)CCCC2(C)C)C(C)(C)CCC1	1.45% (inactive)
CC1=C(/C=C/C(C)=C/C=C/C(C)=C/C=C/C=C(C)/C=C/C=C(C)/C=C/C2=C(C)C(=O)CCC2(C)C)C(C)(C)CCC1=O	5.18% (inactive)

Same assay, conditions: Drosophila S3 cells, BODIPY lipid droplet/cell ratio, laser cytometry; measured here: cell count channel max response; cells loaded with oleic acid

Structure (SMILES)	max response
Oc1cc(O)c2c(c1)OC(c1ccc(O)c(O)c1)C(O)C2 (centres undefined)	2.83%
OCc1ccccc1O[C@@H]1O[C@H](CO)[C@@H](O)[C@H](O)[C@H]1O	-14.9%
Cc1cn([C@H]2C[C@H](O)[C@@H](CO)O2)c(=O)[nH]c1=O	-24%
Cc1c(C)c2c(c(C)c1O)CC[C@@](C)(CCC[C@@H](C)CCC[C@@H](C)CCCC(C)C)O2	2.07%
CCCC(=O)Nc1ncnc2c1ncn2C1OC2COP(=O)(O)OC2C1OC(=O)CCC (centres undefined)	15.6%
CC[N+](C)(C)Cc1ccccc1Br	1.39% and 57.6%
O=c1ccn([C@@H]2O[C@H](CO)[C@@H](O)[C@H]2O)c(=O)[nH]1	-6.37%
CC1(C)S[C@@H]2[C@H](NC(=O)[C@@H](NC(=O)N3CCNC3=O)c3ccccc3)C(=O)N2[C@H]1C(=O)O	-12.9%
Cc1c(C)c2c(c(C)c1O)CC[C@@](C)(CCC[C@H](C)CCC[C@H](C)CCCC(C)C)O2	-14.2%
C[C@@H]1CCC2[C@@H](C)[C@@H](O)O[C@@H]3O[C@@]4(C)CC[C@@H]1[C@@]23OO4 (some centres undefined)	14.2%
CN1Cc2c(N)cccc2C(c2ccccc2)C1 (centres undefined)	11.3%
CC1(C)S[C@@H]2[C@H](NC(=O)Cc3ccccc3)C(=O)N2[C@H]1C(=O)O	2.65%
CCCC(=O)Nc1ncnc2c1ncn2[C@@H]1O[C@@H]2COP(=O)(O)O[C@H]2[C@H]1OC(=O)CCC	-7.18%
CCC(=O)NCCC1CCc2ccc3c(c21)CCO3 (centres undefined)	9.34%
O=C(O)CN(CCN(CC(=O)O)CC(=O)O)CC(=O)O	-1.95%
NC(=O)c1ncn(C2OC(CO)C(O)C2O)n1 (centres undefined)	6.51%
C=CCSSSCC=C	-4.64%
CC1=C(/C=C/C(C)=C/C=C/C(C)=C/C=C/C=C(C)/C=C/C=C(C)/C=C/C2=C(C)CCCC2(C)C)C(C)(C)CCC1	15.1%
CC1=C(/C=C/C(C)=C/C=C/C(C)=C/C=C/C=C(C)/C=C/C=C(C)/C=C/C2=C(C)C(=O)CCC2(C)C)C(C)(C)CCC1=O	20.9%
CCN(CC)Cc1cc(Nc2ccnc3cc(Cl)ccc23)ccc1O	-18.5%
CC(C)(C)C(=O)OCOC(=O)[C@@H]1N2C(=O)[C@@H](N=CN3CCCCCC3)[C@H]2SC1(C)C	-9.59%

Same assay, conditions: Drosophila S3 cells, BODIPY lipid droplet/cell ratio, laser cytometry; measured here: lipid channel max response; cells loaded with oleic acid

Structure (SMILES)	max response
Oc1cc(O)c2c(c1)OC(c1ccc(O)c(O)c1)C(O)C2 (centres undefined)	12.7%
OCc1ccccc1O[C@@H]1O[C@H](CO)[C@@H](O)[C@H](O)[C@H]1O	-16.3%
Cc1cn([C@H]2C[C@H](O)[C@@H](CO)O2)c(=O)[nH]c1=O	-24.4%
Cc1c(C)c2c(c(C)c1O)CC[C@@](C)(CCC[C@@H](C)CCC[C@@H](C)CCCC(C)C)O2	-0.999%
CCCC(=O)Nc1ncnc2c1ncn2C1OC2COP(=O)(O)OC2C1OC(=O)CCC (centres undefined)	29.9%
CC[N+](C)(C)Cc1ccccc1Br	2.06% and 57.4%
O=c1ccn([C@@H]2O[C@H](CO)[C@@H](O)[C@H]2O)c(=O)[nH]1	-5.71%
CC1(C)S[C@@H]2[C@H](NC(=O)[C@@H](NC(=O)N3CCNC3=O)c3ccccc3)C(=O)N2[C@H]1C(=O)O	-11.6%
Cc1c(C)c2c(c(C)c1O)CC[C@@](C)(CCC[C@H](C)CCC[C@H](C)CCCC(C)C)O2	-14.3%
C[C@@H]1CCC2[C@@H](C)[C@@H](O)O[C@@H]3O[C@@]4(C)CC[C@@H]1[C@@]23OO4 (some centres undefined)	15.2%
CN1Cc2c(N)cccc2C(c2ccccc2)C1 (centres undefined)	9.26%
CC1(C)S[C@@H]2[C@H](NC(=O)Cc3ccccc3)C(=O)N2[C@H]1C(=O)O	2.53%
CCCC(=O)Nc1ncnc2c1ncn2[C@@H]1O[C@@H]2COP(=O)(O)O[C@H]2[C@H]1OC(=O)CCC	-6.01%
CCC(=O)NCCC1CCc2ccc3c(c21)CCO3 (centres undefined)	23.8%
O=C(O)CN(CCN(CC(=O)O)CC(=O)O)CC(=O)O	6.6%
NC(=O)c1ncn(C2OC(CO)C(O)C2O)n1 (centres undefined)	12.6%
C=CCSSSCC=C	3.63%
CC1=C(/C=C/C(C)=C/C=C/C(C)=C/C=C/C=C(C)/C=C/C=C(C)/C=C/C2=C(C)CCCC2(C)C)C(C)(C)CCC1	17%
CC1=C(/C=C/C(C)=C/C=C/C(C)=C/C=C/C=C(C)/C=C/C=C(C)/C=C/C2=C(C)C(=O)CCC2(C)C)C(C)(C)CCC1=O	28.3%
CCN(CC)Cc1cc(Nc2ccnc3cc(Cl)ccc23)ccc1O	-20.7%
CC(C)(C)C(=O)OCOC(=O)[C@@H]1N2C(=O)[C@@H](N=CN3CCCCCC3)[C@H]2SC1(C)C	-6.96%
